Our source for the outcome and AC50 values is PubChem BioAssay (EPA / NIEHS).

Inconclusive results are not listed. Active and inactive are the calls of the source. The calls were made as follows: active = hit-call score of the fitted dose curve at least 0.9, where 1 is the maximum; inconclusive = response in the unintended direction; inactive = score below 0.9.

As a reminder, the AC50 is the concentration giving half of the maximal activity seen.

The target in this assay is Cellular tumor antigen p53 (Homo sapiens) (UniProt P04637). Put plainly: TOX21_p53_BLA_p4_ratio: Tox21 HCT-116 p53 Agonism Beta-lactamase Assay, Ratio, Phase 4 (AID 2283601). The gist of the method: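 Signal is the blue/green (460nm/530nm) ratio of cleaved versus uncleaved CCF4-AM substrate, read after 2 h substrate loading. Cells were HCT116 carrying the p53-responsive beta-lactamase reporter, dosed 16 h at 37C, 5% CO2; CellTiter-Glo measured in parallel.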
Cellular tumor antigen p53 (Homo sapiens), sequence (P04637 whole entry, looked up): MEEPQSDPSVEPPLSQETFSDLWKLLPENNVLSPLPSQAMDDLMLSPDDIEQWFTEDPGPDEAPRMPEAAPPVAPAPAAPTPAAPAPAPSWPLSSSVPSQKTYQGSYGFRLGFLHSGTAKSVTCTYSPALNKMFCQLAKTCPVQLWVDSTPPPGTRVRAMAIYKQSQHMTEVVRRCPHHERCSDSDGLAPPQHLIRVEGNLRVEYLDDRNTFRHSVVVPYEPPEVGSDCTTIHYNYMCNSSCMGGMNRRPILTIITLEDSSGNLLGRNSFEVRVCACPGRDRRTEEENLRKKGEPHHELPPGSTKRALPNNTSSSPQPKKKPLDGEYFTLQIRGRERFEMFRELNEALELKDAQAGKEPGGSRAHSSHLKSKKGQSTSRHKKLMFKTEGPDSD
Take `NS(=O)(=O)c1cc2c(cc1Cl)NC(C(Cl)Cl)NS2(=O)=O` (stereo not drawn): the result was inactive.
As to `CN1CCN(C(c2ccccc2)c2ccccc2)CC1`, the result was inactive.
In the case of `CC(C)OC(=O)CCC(=O)OC(C)C`, the result was inactive.
Same read-out and setting: in the case of `CCOCC(O)COc1ccc(NC(=O)CC[S+](C)C)cc1` (stereo not drawn) it was “inactive”.
On the same count and under the same terms, in the case of `C=CC(=O)OCC1CCCO1` (stereo not drawn) it was “inactive”.
As to `NC[C@H]1O[C@H](O[C@H]2[C@H](O[C@@H]3O[C@H](CO)[C@@H](O)[C@H]3O)C(O)[C@H](N)C[C@@H]2N)[C@H](N)[C@@H](O)[C@@H]1O` (stereo partly drawn), the outcome was inactive.
Still for that read-out and setting: in the case of `O=c1[nH]cnc2c1ncn2[C@@H]1O[C@H](CO)[C@@H](O)[C@H]1O` it was “inactive”.
`CC[C@]1(O)C[C@H]2CN(CCc3c([nH]c4ccccc34)[C@@](C(=O)OC)(c3cc4c(cc3OC)N(C=O)[C@H]3[C@@](O)(C(=O)OC)[C@H](OC(C)=O)[C@]5(CC)C=CCN6CC[C@]43[C@@H]65)C2)C1`: the AC50 is 18.4 nM (active).
Turning to `COC(=O)Nc1nc2ccc(C(=O)c3ccccc3)cc2[nH]1`, the outcome was inactive.
On to `CC(Cc1cccc(C(F)(F)F)c1)NCCOC(=O)c1ccccc1` (stereo not drawn), for which the result was inactive.
Still for that read-out and setting: in the case of `Cc1cc(=O)c(C(=O)N[C@@H](C(=O)N[C@@H]2C(=O)N3C(C(=O)O)=C(CSc4nnnn4C)CS[C@H]23)c2ccc(O)cc2)c[nH]1` it was “inactive”; in that of `CC(=O)NC[C@H]1CN(c2ccc(N3CCOCC3)c(F)c2)C(=O)O1`, “inactive”.
The same measure, in the same setting: in the case of `Cc1ccc(Cl)c(N)c1Cl` it was “inactive”; in that of `NC(=O)c1ccc[n+]([C@@H]2O[C@H](COP(=O)([O-])OP(=O)(O)OC[C@H]3O[C@@H](n4cnc5c(N)ncnc54)[C@H](O)[C@@H]3O)[C@@H](O)[C@H]2O)c1`, “inactive”.
For the molecule `NC1[C@H]2CN(c3nc4c(cc3F)c(=O)c(C(=O)O)cn4-c3ccc(F)cc3F)C[C@@H]12` (stereo partly drawn), the result was inactive.
Consider `CN(C)c1ccc(SC#N)cc1`, for which the outcome was inactive.
Take `NS(=O)(=O)c1ccc(C(=O)O)cc1`: the result was inactive.
On the same count and under the same terms, in the case of `CC(CN1c2ccccc2Sc2cccnc21)N(C)C` (stereo not drawn) it was “inactive”.
Turning to `CC(C)(C)C(=O)OCC(=O)[C@H]1CC[C@H]2[C@@H]3CCC4=CC(=O)CC[C@]4(C)[C@H]3CC[C@]12C`, the outcome was inactive.
Take `NC(=O)CC[C@@H]1NC(=O)[C@H](Cc2ccccc2)NC(=O)[C@H](Cc2ccc(O)cc2)NC(=O)[C@@H](N)CSSC[C@@H](C(=O)N2CCC[C@H]2C(=O)N[C@@H](CCCN=C(N)N)C(=O)NCC(N)=O)NC(=O)[C@H](CC(N)=O)NC1=O`: the result was inactive.
As to `CN1c2c(nc(N)[nH]c2=O)NCC1CNc1ccc(C(=O)NC(CCC(=O)O)C(=O)O)cc1` (stereo not drawn), the result was inactive.
As for `CCCCCC(N)=O`, the result was inactive.
As to `COc1cc(C(=S)N2CCOCC2)ccc1O`, the outcome was inactive.
On the same count and under the same terms, in the case of `Cc1cc(O)ccc1O` it was “inactive”; in that of `C[n+]1ccn(Cc2ccccc2)c1`, “inactive”; in that of `NC(=O)CC[C@@H](N)C(=O)O`, “inactive”.
Turning to `C=CC(=O)OCCOCC(CC)(COCCOC(=O)C=C)COCCOC(=O)C=C`, the result was inactive.
Take `NC(=O)Cc1cccc2ccccc12`: the outcome was inactive.
